Reference: the supplement of paper PMC12645437, “Orthogonal IMiD-Degron Pairs Induce Selective Protein Degradation in Cells” (ACS Chemical Biology, 2025)
Whole data set: some 8,300 sequences, median “log2 fold change of degron read counts, EGFP-low vs EGFP+ sorted cells (limma voom), compound-induced degradation” near -1.1, cut for the highest 2% near 3.2. This is one part of a sample in which the highest values are shown more often than they occur.

T1: CRBN, Q96SW2
T1 chain: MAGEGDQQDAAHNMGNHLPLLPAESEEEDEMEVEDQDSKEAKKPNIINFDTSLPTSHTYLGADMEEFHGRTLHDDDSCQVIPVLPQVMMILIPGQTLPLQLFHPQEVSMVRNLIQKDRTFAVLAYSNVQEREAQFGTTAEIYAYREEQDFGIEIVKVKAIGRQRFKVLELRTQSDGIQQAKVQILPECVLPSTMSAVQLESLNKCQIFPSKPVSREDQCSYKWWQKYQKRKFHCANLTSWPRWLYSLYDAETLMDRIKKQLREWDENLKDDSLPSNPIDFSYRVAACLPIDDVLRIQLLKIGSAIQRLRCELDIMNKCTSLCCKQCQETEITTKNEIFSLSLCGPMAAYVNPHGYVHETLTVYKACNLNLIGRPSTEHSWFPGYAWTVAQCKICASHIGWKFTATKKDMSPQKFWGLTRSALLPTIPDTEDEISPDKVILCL

B1: 46F_47W_49E_50I_52G_53H_54W_55F_67L_, Q9UKT9 (peptide)
chain: FWCEICGHWFTQKGNLLRHIKL
B2: 46F_47V_49E_50I_52G_53A_54W_55F_67L_, Q9UKT9 (peptide)
chain: FVCEICGAWFTQKGNLLRHIKL
B3: 46F_47S_49N_50I_52G_53A_54S_55F_67L_, Q9UKT9 (peptide)
chain: FSCNICGASFTQKGNLLRHIKL
B4: 46F_47C_49P_50Q_52G_53A_54M_55F_67L_, Q9UKT9 (peptide)
chain: FCCPQCGAMFTQKGNLLRHIKL
B5: 46L_47Y_49N_50Q_52G_53F_54V_55C_67L_, Q9UKT9 (peptide)
chain: LYCNQCGFVCTQKGNLLRHIKL
B6: 46F_47H_49N_50Q_52G_53A_54V_55F_67L_, Q9UKT9 (peptide)
chain: FHCNQCGAVFTQKGNLLRHIKL
B7: 46F_47D_49N_50V_52G_53A_54T_55F_67L_, Q9UKT9 (peptide)
chain: FDCNVCGATFTQKGNLLRHIKL
B8: 46F_47E_49P_50I_52G_53H_54Y_55F_67L_, Q9UKT9 (peptide)
chain: FECPICGHYFTQKGNLLRHIKL
B9: 46F_47E_49D_50V_52G_53A_54W_55F_67L_, Q9UKT9 (peptide)
chain: FECDVCGAWFTQKGNLLRHIKL
B10: 46F_47A_49N_50I_52G_53A_54A_55F_67L_, Q9UKT9 (peptide)
chain: FACNICGAAFTQKGNLLRHIKL
B11: 46F_47Y_49N_50I_52G_53A_54A_55F_67L_, Q9UKT9 (peptide)
chain: FYCNICGAAFTQKGNLLRHIKL
B12: 46F_47Q_49N_50I_52G_53A_54A_55F_67L_, Q9UKT9 (peptide)
chain: FQCNICGAAFTQKGNLLRHIKL
B13: 46F_47R_49N_50I_52G_53A_54A_55F_67L_, Q9UKT9 (peptide)
chain: FRCNICGAAFTQKGNLLRHIKL
B14: 46F_47E_49N_50I_52G_53A_54A_55F_67L_, Q9UKT9 (peptide)
chain: FECNICGAAFTQKGNLLRHIKL
B15: 46F_47W_49N_50I_52G_53A_54A_55F_67L_, Q9UKT9 (peptide)
chain: FWCNICGAAFTQKGNLLRHIKL
B16: 46F_47C_49E_50Q_52G_53A_54N_55F_67L_, Q9UKT9 (peptide)
chain: FCCEQCGANFTQKGNLLRHIKL
B17: 46F_47H_49P_50I_52G_53H_54P_55F_67L_, Q9UKT9 (peptide)
chain: FHCPICGHPFTQKGNLLRHIKL
B18: 46L_47F_49E_50I_52G_53F_54M_55C_67L_, Q9UKT9 (peptide)
chain: LFCEICGFMCTQKGNLLRHIKL
B19: 46F_47R_49E_50I_52G_53R_54I_55F_67L_, Q9UKT9 (peptide)
chain: FRCEICGRIFTQKGNLLRHIKL
B20: 46F_47S_49N_50Q_52G_53A_54V_55F_67L_, Q9UKT9 (peptide)
chain: FSCNQCGAVFTQKGNLLRHIKL
B21: 46F_47R_49E_50V_52G_53A_54K_55F_67L_, Q9UKT9 (peptide)
chain: FRCEVCGAKFTQKGNLLRHIKL
B22: 46F_47G_49E_50V_52G_53A_54K_55F_67L_, Q9UKT9 (peptide)
chain: FGCEVCGAKFTQKGNLLRHIKL
B23: 46F_47M_49E_50V_52G_53A_54K_55F_67L_, Q9UKT9 (peptide)
chain: FMCEVCGAKFTQKGNLLRHIKL
B24: 46F_47K_49E_50V_52G_53A_54K_55F_67L_, Q9UKT9 (peptide)
chain: FKCEVCGAKFTQKGNLLRHIKL
B25: 46F_47E_49E_50V_52G_53A_54K_55F_67L_, Q9UKT9 (peptide)
chain: FECEVCGAKFTQKGNLLRHIKL
B26: 46F_47S_49E_50V_52G_53A_54K_55F_67L_, Q9UKT9 (peptide)
chain: FSCEVCGAKFTQKGNLLRHIKL
B27: 46F_47I_49E_50V_52G_53A_54K_55F_67L_, Q9UKT9 (peptide)
chain: FICEVCGAKFTQKGNLLRHIKL
B28: 46F_47Q_49E_50V_52G_53A_54K_55F_67L_, Q9UKT9 (peptide)
chain: FQCEVCGAKFTQKGNLLRHIKL
B29: 46F_47W_49E_50V_52G_53A_54K_55F_67L_, Q9UKT9 (peptide)
chain: FWCEVCGAKFTQKGNLLRHIKL
B30: 46F_47A_49E_50V_52G_53A_54K_55F_67L_, Q9UKT9 (peptide)
chain: FACEVCGAKFTQKGNLLRHIKL
B31: 46F_47D_49E_50V_52G_53A_54K_55F_67L_, Q9UKT9 (peptide)
chain: FDCEVCGAKFTQKGNLLRHIKL
B32: 46F_47L_49E_50V_52G_53A_54K_55F_67L_, Q9UKT9 (peptide)
chain: FLCEVCGAKFTQKGNLLRHIKL

Target: T1, CRBN, Q96SW2
Experiment: log2 fold change of degron read counts, EGFP-low vs EGFP+ sorted cells (limma voom), compound-induced degradation; higher = more compound-induced degradation of the degron-EGFP fusion; degrons are variants of IKZF1/3 zinc finger 2; compound dose not given here
Conditions: Jurkat, 18 h
[1] = compound: compound 19 (5-tert-butyl-thalidomide)
[2] = compound: compound 22 (5-morpholino-thalidomide)
[3] = compound: compound 33 (diphenyl IMiD analogue)
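Also: pooled lentiviral library of zinc finger degron-EGFP fusions in mCherry-positive Jurkat cells, FACS-sorted after compound exposure, with degron abundance counted by next-generation sequencing.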

Row | Sequence | log2 fold change of degron read counts [1] | log2 fold change of degron read counts [2] | log2 fold change of degron read counts [3] | log2 fold change of degron read counts (compound: thalidomide)
1 | B1 | -1.25 | -1.77 | -1.42 | -1.28
2 | B2 | -1.2 | -0.828 | 0.741 | 0.583
3 | B3 | 1.66 | 1.77 | 1.15 | 0.544
4 | B4 | -1.18 | -1.69 | 0.335 | -0.935
5 | B5 | -0.977 | -0.96 | -1.36 | -1.76
6 | B6 | -1.89 | -2.19 | -1.71 | -2
7 | B7 | -1.91 | -2.32 | -1.24 | -1.1
8 | B8 | -2.41 | -2.69 | -1.81 | -1.2
9 | B9 | -3.45 | -3.71 | -2.2 | -2.52
10 | B10 | 2.77 | 2.64 | 0.592 | 0.334
11 | B11 | 2.66 | 2.97 | 1.81 | -0.259
12 | B12 | 1.01 | 2.28 | 1.53 | 3.39
13 | B13 | 1.09 | 1.5 | 1.96 | 1.32
14 | B14 | 0.374 | -0.891 | 1.05 | 2.1
15 | B15 | 2.29 | 3.32 | 1.66 | 0.348
16 | B16 | -1.5 | -1.89 | -0.599 | -1.3

Row | Sequence | log2 fold change of degron read counts [1] | log2 fold change of degron read counts [2] | log2 fold change of degron read counts [3] | log2 fold change of degron read counts (compound: thalidomide)
17 | B17 | 0.356 | -0.486 | 1.11 | -0.0778
18 | B18 | 3.2 | 3.12 | 1.56 | 1.17
19 | B19 | -2.12 | -2.31 | -0.593 | -0.94
20 | B20 | -1.79 | -1.84 | -0.0126 | -1.8
21 | B21 | -0.518 | -0.4 | 0.471 | 1.09
22 | B22 | 3.69 | 1.3 | -1.12 | 1.16
23 | B23 | 0.0707 | -0.168 | 0.454 | 0.604
24 | B24 | -1.41 | -3.28 | -3.54 | -1.57
25 | B25 | 0.451 | -1.55 | -0.965 | 2.59
26 | B26 | 3.08 | 1.75 | -0.985 | 1.45
27 | B27 | -0.59 | 2.35 | 0.972 | 2.68
28 | B28 | 0.414 | 2.98 | 0.135 | 3.4
29 | B29 | 3.74 | 3.86 | 1.64 | 1.54
30 | B30 | 3.92 | 2.02 | -1.57 | 0.889
31 | B31 | 1.57 | -0.744 | -2.09 | 0.993
32 | B32 | 0.27 | -1.55 | -0.283 | 1.49
